Source: PubChem BioAssay
CYP2C19 inhib: human CYP2C19 inhibition; inhibition, % at 5 µM; hit rate 21% among 96,000; P33261; CYP2C19 Supersomes, luciferin-H EGE luminescence, 30 min;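 active = CYP2C19 inhibition above a set limit at 5 µM in the primary screen, cut at about 50% in these data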;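 also: plate controls were negative control wells for no effect and 2.5 mM tranylcypromine positive control for full effect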
Target sequence (P33261 whole entry, looked up): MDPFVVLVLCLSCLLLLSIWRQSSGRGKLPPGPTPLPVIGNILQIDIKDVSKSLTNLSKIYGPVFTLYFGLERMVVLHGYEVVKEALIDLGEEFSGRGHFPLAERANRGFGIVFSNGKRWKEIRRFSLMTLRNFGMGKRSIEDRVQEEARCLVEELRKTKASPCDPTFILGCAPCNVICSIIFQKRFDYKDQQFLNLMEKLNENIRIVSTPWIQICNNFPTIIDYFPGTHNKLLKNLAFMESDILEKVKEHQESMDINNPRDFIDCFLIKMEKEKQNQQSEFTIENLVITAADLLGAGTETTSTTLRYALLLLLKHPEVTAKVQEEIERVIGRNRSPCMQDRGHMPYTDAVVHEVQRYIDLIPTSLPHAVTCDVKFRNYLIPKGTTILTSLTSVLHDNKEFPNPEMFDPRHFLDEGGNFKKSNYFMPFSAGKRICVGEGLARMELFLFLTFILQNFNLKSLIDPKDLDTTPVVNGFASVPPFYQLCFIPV
PLK1 kinase inh: inhibitors of human PLK1 kinase; P53350; recombinant PLK1 kinase, TR-FRET peptide phosphorylation; inhibition, % at 10 µM; hit rate 0.53% among 97,000;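 active = inhibition of 50% or more in the single-concentration screen; inactive = inhibition below 50%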;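 also: 0% = DMSO max control and 100% = H-89 dihydrochloride min control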
CYP2C19 activ: activators of human cytochrome P450 2C19; recombinant CYP2C19, luciferin-H EGE luminescence; active compounds read high; 0 = fully inhibited enzyme, 1 = untreated enzyme; activation factor at 5 µM; AID 1025; 96,000 tested, under 10 active;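 active = activation factor of at least 2 at 5 µM in the primary screen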;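 also: 0 = wells with 2.5 mM tranylcypromine and 1 = vehicle-only wells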
CYP2C9 activ: activators of human CYP2C9. P11712. recombinant CYP2C9, luciferin-H conversion, luminescence; active compounds read high; factor 1 = untreated enzyme, 0 = blocked. activation factor at 5 µM. hit rate 1.4% among 96,000. AID 1024;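 active = activation factor of 2 or more for CYP2C9 at a 5 µM dose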;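 also: 0 = sulfaphenazole-blocked wells and 1 = vehicle-only wells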
Plk1 PBD FP: inhibitors of human Plk1 polo box domain binding | P53350 | Plk1 PBD phosphopeptide binding, fluorescence polarization | inhibition, %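 (tested at about 20 µM)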 | hit rate 0.13% among 97,000 | AID 693; in the data active = inhibition above about 34%, passing the limit was not always enough
CYP2C9 inhib: human CYP2C9 inhibition; P11712; CYP2C9 Supersomes, luciferin-H conversion, luminescence; inhibition, % at 5 µM; hit rate 20% among 96,000; AID 777;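 active = blocking of liver enzyme CYP2C9 beyond about 50% at 5 µM, limit read from the data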
* hit, by the source's call; x = not tested or not shown. In the library only some 28% were active in any assay of this set; here they are far more common.

SMILES | CYP2C19 inhib | PLK1 kinase inh | CYP2C19 activ | CYP2C9 activ | Plk1 PBD FP | CYP2C9 inhib
CCNS(=O)(=O)c1ccc(NS(=O)(=O)c2cc(C)ccc2C)cc1 | 63.7* | -15.8 | 0.4 | 0 | 14.0 | 96.9*
CCOC(=O)c1cc(S(=O)(=O)N2CCN(C(=O)OCC)CC2)cn1C | 23.7 | -2.6 | 0.8 | 0.8 | -43.7 | 19.1
Cc1cc(NC(=O)c2sc(Nc3cccc(C(F)(F)F)c3)nc2N)no1 | 24.7 | x | 0.8 | 0.6 | x | 36.7
COC(=O)c1ccc(OCC(O)CN2C(=O)NC(C)(C)C2=O)cc1 (centres undefined) | 38.3 | 0.4 | 0.6 | 0.9 | 23.5 | 14.1
O=C(c1ccccc1)n1c(=S)nc2ccccn21 | 79.0* | x | 0.2 | 0.6 | x | 37.9
COc1ccc(-c2nn(CCC(=O)O)cc2CCC(=O)O)cc1 | -14.3 | -11.4 | 1.1 | 1.1 | -7.2 | -13.4
COc1cccc(C2CC(c3ccccc3Cl)n3nc(N)nc3N2)c1 (centres undefined) | 84.6* | -13.8 | 0.2 | 0.8 | -2.8 | 17.2
Cc1ccc(C2Nc3ccccc3C(=O)N2Cc2ccco2)cc1 (centres undefined) | 36.8 | -3.0 | 0.6 | 0.1 | -0.5 | 86.2*
CCCCNC(=O)CN1CCC2(O)CCCCC2C1c1ccccc1OC (centres undefined) | 42.0 | -5.2 | 0.6 | 0.6 | 19.6 | 41.0
CCCC(=O)Nc1ccc(Cl)c(NC(=O)CC)c1 | -3.3 | -12.2 | 1 | 1 | 4.4 | 3.9
CCCCN(CCCC)CP(=O)(c1ccccc1)c1ccccc1 | 23.1 | 6.3 | 0.8 | 0.8 | -2.9 | 19.9
CCCCSc1nnc(NC(=O)CCc2ccccc2)s1 | 21.0 | -19.3 | 0.8 | 0.4 | 2.2 | 56.4*
O=c1c(-c2ccnn2-c2cccc(Cl)c2)cnc2n1CCS2 | 91.1* | -12.1 | 0.1 | 0.5 | -14.7 | 45.8
CCC(C)(C)NC(=O)C(c1cccn1C)N(Cc1ccc(OC)cc1)C(=O)Cn1nnc2ccccc21 (centres undefined) | x | -7.0 | x | x | 4.7 | x
CC(C)CNC(=O)COC(=O)c1cc(Cl)cc(Cl)c1N | 65.7* | -11.9 | 0.3 | 1.9 | -3.4 | -93.6
O=C(Nc1cccc(S(=O)(=O)N2CCOCC2)c1)c1ccco1 | 75.0* | 18.2 | 0.3 | 1.1 | 10.3 | -7.8
CCOc1cc(NC(=O)c2ccco2)c(OCC)cc1NC(=O)CCc1ccc(OC)cc1 | -11.3 | x | 1.1 | 1.1 | x | -10.4
COc1ccc(OC(C)C(=O)N2CCC(C)CC2)cc1 (centres undefined) | 16.5 | 5.2 | 0.8 | 1 | 0.3 | 0.2
COC(=O)Nc1nc2c(s1)CCCC2 | -17.9 | x | 1.2 | 1.1 | x | -5.9
CCOc1ccc2nc(SCC(=O)Nc3ncccn3)[nH]c2c1 | 0.2 | 37.3 | 1 | 1 | -5.2 | 3.5
O=C(Nc1cc(C(F)(F)F)ccc1N1CCCCC1)c1cccc([N+](=O)[O-])c1 | 32.9 | -12.9 | 0.7 | 0.4 | -21.3 | 56.0*
COc1ccc(NC(=O)c2cccc(NC(=O)C3C4CC5OC(=O)C3C5C4)c2)c(OC)c1 (centres undefined) | -3.7 | -10.4 | 1 | 1 | 11.8 | 4.8
Cn1c(NCc2ccco2)nc2c1c(=O)n(Cc1ccc(Cl)c(Cl)c1)c(=O)n2C | 60.1* | -11.3 | 0.4 | 0.3 | 2.3 | 69.1*
CNC(=O)CC1C(=O)N(C)C(=S)N1NC(=O)c1ccc(Cl)cc1 (centres undefined) | 3.2 | -5.7 | 1 | 1 | 4.5 | -2.0
C=CCSc1nnc(NC(=O)CSc2nc(CCC)cc(=O)[nH]2)s1 | 50.8* | 5.3 | 0.5 | 0.7 | -6.0 | 33.7
SMILES | CYP2C19 inhib | PLK1 kinase inh | CYP2C19 activ | CYP2C9 activ | Plk1 PBD FP | CYP2C9 inhib
CCCCCn1c(CN2CCN(c3cccc(Cl)c3)CC2)nc2c1c(=O)[nH]c(=O)n2C | 44.1 | -6.4 | 0.6 | 0.4 | -12.3 | 58.7*
CCCN(CCC)C(=S)NC(=O)c1ccc(-c2ccccc2)cc1 | -9.3 | -4.4 | 1.1 | 0.9 | 9.6 | 8.7
COc1ccc(CC(=O)Nc2cc(Cl)ccc2O)cc1 | 92.5* | -2.1 | 0.1 | 0.4 | -5.5 | 58.7*
O=C1c2ccccc2NC(c2ccc(O)cc2)N1Cc1ccco1 (centres undefined) | 19.5 | 0.2 | 0.8 | 0.4 | -7.0 | 60.0*
COc1cc(NC(=O)C2CCCCC2)c2ncccc2c1 | 37.8 | 1.7 | 0.6 | 2.1* | 22.2 | -110.7
Cc1ccc(-c2nn(-c3ccccc3)cc2/C=N/NC(=O)CSc2nnc(C)n2-c2ccccc2)cc1 | 20.7 | -2.9 | 0.8 | 0.4 | -8.8 | 55.9*
CCOC(=O)c1sc(-n2[nH]c(C)cc2=O)nc1C | -0.2 | -6.3 | 1 | 0.7 | -14.1 | 29.3
COc1ccc(OC(=O)c2cn(C)nc2C(F)(F)F)cc1 | 60.6* | -5.5 | 0.4 | 1 | -1.4 | 3.9
CC(=O)Nc1ccc(S(=O)(=O)Nc2ccc(N3CCOCC3)cc2)cc1 | 90.0* | 3.6 | 0.1 | 0.6 | 4.9 | 40.0
CCCCNc1nc(-c2ccccc2)cc(C(F)(F)F)c1C(N)=O | x | -9.3 | x | x | -12.8 | x
OC(CNc1nc2ccccc2s1)c1ccccc1 (centres undefined) | 94.6* | x | 0.1 | 0.3 | x | 69.5*
O=C(Cn1c(-c2ccccc2)noc1=O)Nc1ccc(N2CCCCCC2)cc1 | -10.1 | -5.2 | 1.1 | 1 | -8.8 | 1.9
Cc1cc(Br)c(S(=O)(=O)n2nnc3ccccc32)cc1C | 42.2 | -5.1 | 0.6 | 0.7 | -21.6 | 27.7
O=C(NCc1ccc2c(c1)OCO2)c1c(O)c2cccc3c2n(c1=O)CCC3 | 21.9 | -8.3 | 0.8 | 0.3 | -10.3 | 71.9*
Cc1ccc(-n2c(O)c(/C=N/n3cnnc3)c3ccccc3c2=O)cc1 | 7.7 | -3.5 | 0.9 | 0.1 | -10.7 | 90.7*
Cc1cccc(-n2c(C)nc3sccc3c2=O)c1 | 41.9 | -14.3 | 0.6 | 1 | -16.3 | 2.2
CSCCC(NC=C1C(=O)OC(C)(C)OC1=O)C(=O)O (centres undefined) | 0.3 | -9.6 | 1 | 0.9 | -6.7 | 11.2
COc1cc2nc(SCc3ccc(F)cc3)n(Cc3cccs3)c(=N)c2cc1OC | 1.6 | -9.0 | 1 | 0.4 | -9.9 | 55.0*
O=S(=O)(NCCOCC(F)(F)F)c1ccc2oc3ccccc3c2c1 | x | 0.2 | x | x | 3.1 | x
COC(=O)c1sc2ccccc2c1-n1cccc1C(=O)C(=O)Nc1ccc(F)cc1 | 32.9 | -14.5 | 0.7 | 0 | 30.5 | 99.6*
Cc1c(C(=O)NCc2ccc3c(c2)OCO3)oc2ccc(Br)cc12 | -0.7 | -5.7 | 1 | 0 | -10.6 | 96.9*
COc1cccc(OC)c1C(=O)N1CCOCC1 | x | -2.5 | x | x | -6.9 | x
O=C(NCc1ccc2c(c1)OCO2)c1ccncc1 | 68.0* | x | 0.3 | 0.7 | x | 25.5
